Compound activity (PubChem BioAssay)
Sampled rows, rich in hits. Any-hit rate of the full collection: about 6.5%.
FMDV inh: foot and mouth disease virus antiviral activity; Potency, µM (series often up to 57.9 µM), inactives show top-dose activity change, negative = inhibition, hits mostly inhibitors; hit rate 1.2% among 410,000; FMDV antiviral cell-based qHTS; calls by dose curve; tested in HEK293T cells; also: read-out not given here; potency is read from the fitted curve at half-maximal effect; % is scaled to controls: 0 for no effect and ±100 for the full control effect; nearly all actives have a fitted effect of over 45% in size
Vaccinia Venus: inhibitors of vaccinia virus (Venus reporter). Vaccinia virus Venus reporter expression, fluorescence. Potency, µM (titrated, usually from 36.5 µM), for inactives: top-dose activity change, negative = inhibition, hits mostly inhibitors. hit rate 0.46% among 330,000. AID 720580; calls by dose curve; tested in A549 cells; also: potency is read from the fitted curve at half-maximal effect; % is scaled to controls: 0 for no effect and ±100 for the full control effect; nearly all actives have a fitted effect of over 30% in size
HCMV inh: blocks human cytomegalovirus replication; HFF cells, HCMV-luciferase reporter, 72 h; hits give low values; activity change, negative = inhibition, % at 57.5 µM; hit rate 4.5% among 410,000; AID 1259415; in the data active = activity change below about -60%; inconclusive = no clear call, values can overlap the other calls; inactive = above about -39%; also: % is scaled to controls: 0 for no effect and ±100 for the full control effect
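Compounds were evaluated in HFFs infected with an HCMV luciferase reporter virus (MOI 1 PFU/cell). Luciferase in lysates collected 72 h post infection served as the replication measure.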
LASV entry inh: blocks Lassa virus binding to or entry into cells | Lassa virus pseudotype entry inhibition, cell reporter | Potency, µM (series often up to 37.9 µM), for inactives: at the top dose activity change, negative = inhibition, most hits filed as inhibitors | hit rate 1.2% among 300,000 | AID 540256; calls by dose curve; tested in HEK293 cells; also: potency is read from the fitted curve at half-maximal effect; % is scaled to controls: 0 for no effect and ±100 for the full control effect; nearly all actives have a fitted effect of over 50% in size
MARV entry inh: Marburg virus entry inhibition; Potency, µM (highest dose often 37.8 µM), without a hit: at the highest dose activity change, negative = inhibition, hits mostly inhibitors; AID 540276; Marburg virus pseudotyped entry inhibition, cell reporter; hit rate 1.8% among 300,000; calls by dose curve; tested in HEK293 cells; also: potency is read from the fitted curve at half-maximal effect; % is scaled to controls: 0 for no effect and ±100 for the full control effect
VACV mCherry inh: inhibitors of vaccinia virus infection (mCherry reporter signal) | Vaccinia virus mCherry reporter infection, fluorescence | Potency, µM (highest dose often 36.5 µM), for inactives: at the top dose activity change, negative = inhibition, hits mostly inhibitors | hit rate 0.63% among 310,000; calls by dose curve; tested in A549 cells; also: potency is read from the fitted curve at half-maximal effect; % is scaled to controls: 0 for no effect and ±100 for the full control effect; nearly all actives have a fitted effect of over 35% in size
HeLa G2M arrest: inducers of G2/M cell cycle arrest in HeLa cells; shares compounds with MARV entry inh; HeLa cell cycle G2/M arrest, Hoechst DNA content imaging; Potency, µM, actives largely listed as inhibitors; hit rate 60% among 25; AID 2441
WI-38 tox: counter-screen for perinucleolar compartment inhibitors: WI-38 cytotoxicity; shares compounds with MARV entry inh; WI-38 normal lung fibroblasts, ATPLite luminescence ATP viability, 24 h; Potency, µM (highest dose often 46.1 µM), inactives show at the highest dose activity change, negative = cytotoxicity, actives largely listed as inhibitors; 120 tested, under 10 active; AID 2729
PNC inh conf: confirmation of perinucleolar compartment assembly inhibitors. shares compounds with MARV entry inh. PC3M PTB-GFP, PNC prevalence imaging, 16 h. Potency, µM (series often up to 46.1 µM), inactives show at the top dose activity, negative = PNC inhibition, hits mostly inhibitors. hit rate 50% among 120. AID 2730
PC3M caspase: PC3M caspase 3/7 activation by PNC inhibitor hits; activity change, positive = activation, % at 46.1 µM; 120 tested, under 10 active; shares compounds with MARV entry inh; PC3M-GFP caspase 3/7 activation, luminescence, 24 h
The depositor's hits bear a star; i = inactive; ? = inconclusive; · = not tested or not shown; ! = a repeat was not active; [ ] = remark or other dose. Unless noted, calls follow the shape of the dose curve; as a rule, active = well fitted curve in the direction sought with a large enough effect; inconclusive = small, poorly fitted or top-dose-only effect, or another doubt; inactive = no such curve, though single readings can be large; an effect the other way counts as inactive or inconclusive.

SMILES	FMDV inh	Vaccinia Venus	HCMV inh	LASV entry inh	MARV entry inh	VACV mCherry inh	WI-38 tox	PNC inh conf	PC3M caspase	others
COc1cccc(/C=N/NC(=O)c2cc3c(OC)c(OC)ccc3[nH]2)c1OC	3%	-25%	84	?	?	-7%	-16%	?	-9
CCN(CC)C(=O)N1c2ccccc2C=Cc2ccccc21	?	?	-81*	0.63µM*	1.1µM*	·	18%	5µM*	-2
CC12CCC3c4ccc(O)cc4CCC3C1CCC2O (stereo unspecified)	-12%	·	·	·	·	·	·	·	·
COc1cc(/C=N/NC(=O)c2ccc3nc[nH]c3c2)cc(OC)c1OC	5%	-4%[7.34 µM]	·	-1%	5%[46.1 µM]	0%[7.34 µM]	·	·	·
CC(C)CCNC(=O)Nc1ccc2c(c1)N(Cc1ccccc1)C(=O)c1ccccc1S2	-19%	-24%	-20	?	?	-10%	·	·	·
C#CCn1c(C)cc(C)c(S(=O)(=O)c2ccccc2)c1=O	58%	-9%	69	10%	5%[46.1 µM]	-4%	·	·	·
O=C(CCS(=O)(=O)c1cc(Br)cc2c1N(C(=O)C1CC1)CC2)N1CCN(c2ccc(F)cc2)CC1	-4%	-10%	-14	5%[46.1 µM]	-1%[46.1 µM]	-13%	·	·	·
Cc1cccc(NC(=O)CSc2nc3ccc(NC(=O)COc4ccc(Cl)cc4)cc3s2)c1	?	-23%	-24	1%[46.1 µM]	-17%[46.1 µM]	-1%	·	·	·
CC(=O)O[C@H]1C(=O)[C@@]2(C)C([C@H](OC(=O)c3ccccc3)[C@]3(O)C[C@H](OC(=O)[C@H](O)[C@@H](NC(=O)c4ccccc4)c4ccccc4)C(C)=C1C3(C)C)[C@]1(OC(C)=O)CO[C@@H]1C[C@@H]2O (stereo partly specified)	-16%[39.8 µM]	-21%[20.9 µM]	·	?	0.25µM*	-14%[20.9 µM]	·	·	·	HeLa G2M arrest=0.013*
C/C(=N/OCO/N=C(/C)c1ccc(F)cc1)c1ccc(F)cc1	-4%	-3%	-19	3.2µM*	?	-19%	20%	22µM*	1
CC(C)OCCCn1c(=O)c2ccccc2n2c(-c3ccc(F)cc3)nnc12	-1%	-18%	-22	4%[46.1 µM]	-16%[46.1 µM]	-16%	·	·	·
C[C@@H](C(=O)NCc1ccc(S(C)(=O)=O)cc1)[C@H]1C[C@]1(C)[C@H](NC(=O)OCc1ccccc1)c1ccccc1	-21%	-12%	18	?	-40%	-25%	·	·	·
Cc1cc[n+](C2=C([O-])c3ccccc3C(=O)/C2=N\S(=O)(=O)c2cccs2)cc1C	-24%	-17%	4	?	?	-14%	-24%	?	?
Cc1cccc(C)c1Nc1c(-c2ccc(N3CCOCC3)cc2)nc2ncccn12	-26%	-12%	3	-20%[46.1 µM]	-6%[46.1 µM]	-11%	-18%	-3%	-3
CCOC(=O)NC1(Nc2ccc(C)cc2)Oc2ccccc2O1	13%	-12%	40	?	-12%	-25%	8%	-18%	-6
Cc1ccc(OCC(=O)Nc2ccc3nc(SCC(=O)Nc4ccc(C)cc4C)sc3c2)cc1	0%	-10%	17	15%[46.1 µM]	-17%[46.1 µM]	-13%	·	·	·
O=C(Nc1cccc(S(=O)(=O)N2CCCCCC2)c1)c1ccc2c(c1)OCO2	-2%	?	-62*	?	?	-24%	-14%	-30%	-8
COc1cc2c(cc1O)CCC1C2CC[C@]2(C)[C@@H](O)CC[C@@H]12 (stereo partly specified)	·	·	·	·	?	·	·	·	·	HeLa G2M arrest=1.1*
CCOC(=O)NC1(NC(C)C)Oc2ccccc2O1	-18%	-20%	14	-19%	13%	-7%	·	·	·
O=C(N/N=C/c1cc(Cl)ccc1O)C(=O)Nc1ccccc1OC(F)(F)C(F)F	-25%	?	-88*	?	?	14µM*	-8%	?	6
Cc1ccccc1C(=O)Nc1cccc(OCc2cc(=O)n3cccc(C)c3n2)c1	-19%	-9%	-30	10%[46.1 µM]	·	-7%	·	·	·
CC(C)CNC(=O)CSc1nnc(-c2cccc(S(=O)(=O)N3CCCCC3)c2)o1	8%	?	2	-7%	-5%[46.1 µM]	?	-9%	-22%	-7
COc1ccc(Cc2nnc(N/N=C/c3ccc(Br)cc3)[nH]c2=O)cc1OC	1%	-6%[7.34 µM]	-20	·	·	-10%[7.34 µM]	·	·	·
O=C(NCC1(c2ccccc2)CCCC1)C(=O)Nc1cccc(Br)c1	-20%	-5%	9	-5%[46.1 µM]	1%[46.1 µM]	-9%	·	·	·
CN(C)c1ccc(N=Nc2ccccc2C(=O)OCC(=O)NC2CCCC2)cc1	1%	-13%	?	?	?	-5%	?	?	-13
SMILES	FMDV inh	Vaccinia Venus	HCMV inh	LASV entry inh	MARV entry inh	VACV mCherry inh	WI-38 tox	PNC inh conf	PC3M caspase	others
O=C(O)c1ccc(-c2nc(-c3ccccc3)c(-c3ccccc3)[nH]2)cc1	-9%	-7%	-2	?	14%	i	·	·	·
Cc1c(C#N)c(N)nc2c3c(sc12)NC(=O)CC3c1ccc(F)cc1 (stereo unspecified)	-15%	-10%	-11	15%	?	-8%	-12%	-10%	-6
Cc1cnc(NC(=O)COc2cccc3c2OC(C)(C)C3)s1	-11%	1%	-88*	0.71µM*	?	7.9µM*	-4%	7.9µM*	-3
CNc1ccc2oc(C[C@H]3O[C@@]4(CC[C@H]3C)O[C@H]([C@H](C)C(=O)c3ccc[nH]3)[C@H](C)C[C@H]4C)nc2c1C(=O)O	?	2.5µM*	-100*	0.23µM*	2.9µM*	3.5µM*	·	·	·	HeLa G2M arrest=4.5*
CC(C)(C)c1ccc(C(=O)N2CCC(c3nc4ccccc4o3)CC2)cc1	9%	-20%	-11	-3%[46.1 µM]	20%[46.1 µM]	-17%	·	·	·
CN1CCN(CCCN2c3ccccc3Sc3ccc(S(=O)(=O)N(C)C)cc32)CC1	?	-28%	-24	·	·	?	·	·	·
CC1(C)Cc2cccc(OCC(=O)Nc3ccccc3F)c2O1	-7%	·	-31	·	·	·	·	·	·
CN(CC(=O)Nc1ccc(F)cc1F)S(=O)(=O)c1cccc2nsnc12	-16%	-8%	-2	12%[46.1 µM]	4%[46.1 µM]	-7%	·	·	·
O=C(N/N=C/c1ccccc1O)c1cccc(C(F)(F)F)c1	68%	?	-102*	?	5.6µM*	3.5µM*	-7%	28µM*	0
Cc1ccc(Nc2c(-c3ccc(N4CCOCC4)cc3)nc3ncccn23)c(C)c1	13%	-6%	27	-3%[46.1 µM]	?	?	·	·	·
CN(C1=C(N2CCCCC2)C(=O)c2ccccc2C1=O)c1ccccc1	·	-8%	-20	?	?	-14%	·	·	·
